CDC25B-CDK2 inh: human CDC25B-CDK2/CyclinA binding inhibition; P30305+P24941; z-score (concentration not given with the values); hit rate 0.72% among 94,000; HTRF CDC25B-CDK2/CyclinA binding, anti-His/anti-Flag; stronger effect = higher value; AID 1259370; in the data active = z-score above about 3.2
TAR Tat displ: HIV-1 TAR-Tat binding disruption; HIV-1 TAR RNA, Tat peptide displacement FRET; stronger effect = higher value; AID 1259389; z-score (test concentration not listed); hit rate 0.6% among 100,000; active = z-score of 3 or more in at least 2 runs
Hits are given with their value; 0 = inactive; - = no result shown. Compounds with a hit are over-represented: about 0.9% of the library has one in this group of screens.

SMILES	CDC25B-CDK2 inh	TAR Tat displ
O=c1c2c(nc3cc(-c4ccco4)[nH]n13)CSC2	19	-
O=C(CC1CCCC1)Nc1nc2ccc(Cl)cc2o1	-	0
Clc1cccc(-c2nnc3sc(-c4ccncc4)nn23)c1	0	0
Oc1cc(O)c2c(c1)O[C@H](c1cc(O)c(O)c(O)c1)[C@H](O)C2	-	29.9
C#CCn1c2ccccc2c2nc3ccccc3nc21	-	0
Cc1cc(NC(=O)C2=Cc3sc4c(c3CS2)CCCC4)no1	-	0
O=C1c2ccccc2-c2c1cccc2C(=O)N1CCOCC1	17	0
Cc1noc(NS(=O)(=O)c2ccc(NC(=O)c3nn(-c4ccccc4)ccc3=O)cc2)c1C	0	16
O=C(Nc1cccc(O)c1)c1cccc(N2C(=O)c3cccc([N+](=O)[O-])c3C2=O)c1	5.1	-
Cc1[nH]c(=O)[nH]c(=O)c1S(=O)(=O)Nc1ccc(-c2ccno2)cc1	-	0
O=C1C[C@@H](c2ccccc2)Oc2cc(O)cc(O)c21	-	0
Cc1nc2c(-c3ccc(F)cc3)c(C)nn2c(C)c1CCC(=O)NCc1ccc2c(c1)OCO2	0	-
Nc1ccc(-c2nc3ccc(-c4nc5ccc(N)cc5[nH]4)cc3[nH]2)cc1	0	-
NC(=O)CSc1nc2nccnc2c(=O)n1Cc1cccs1	-	0
CCN(CCN(C)C)C(=O)c1cc2c(s1)-c1ccc(Cl)cc1S(=O)(=O)C2	0	0
O=C1N(Cc2ccccc2Cl)c2ccccc2S(=O)(=O)N1c1ccccc1	-	0
CN(C)C(=O)Nc1ccc2snnc2c1	0	0
Cc1cccnc1NC(=O)Nc1ccc2c(c1)N(C)C(=O)CS2	0	0
O=c1cc(-c2cccnc2)nc2cc(-c3ccco3)[nH]n12	19	-
COc1ccc([C@@H]2CC(=O)c3c(O)cc(O[C@@H]4O[C@H](CO)[C@@H](O)[C@H](O)[C@H]4OC4O[C@@H](C)[C@H](O)[C@@H](O)[C@H]4O)cc3O2)cc1O (stereo not given in full)	-	4.41
COc1ccc(-c2nc(CSc3nc4ncccc4[nH]3)c(C)o2)c(OC)c1	-	0
CCN(CC)C(=O)Nc1ccc2snnc2c1	9.1	0
CCN1CCN(C(=O)Cn2nc(C)n3cccc3c2=O)CC1	0	0
CCCc1cc(=O)n2[nH]c(-c3ccco3)nc2n1	-	0
COc1ccc(Cn2cc3c(-c4ccccc4)nnc-3c3cc4c(cc32)OCCO4)cc1	7.4	0
SMILES	CDC25B-CDK2 inh	TAR Tat displ
CC(=O)Nc1nc(C)c(-c2csc(NCc3ccccc3)n2)s1	6.8	-
CN1C(=O)CSc2ccc(NC(=O)Nc3cccnc3)cc21	19.4	0
O=C1c2ccccc2-c2onc3c(N4CCOCC4)cc(Nc4ccccc4)c1c23	0	0
CCCc1cc(=O)n2nc(N3CCC(C(=O)N4CCOCC4)CC3)sc2n1	0	0
O=C(Nc1ccc(S(=O)(=O)Nc2nccs2)cc1)c1nn(-c2ccc(Cl)cc2)ccc1=O	0	0
COc1cccc2c1Oc1nc(-c3ccc(Br)cc3)[nH]c(=O)c1C2	0	0
Fc1ccccc1Cn1c(CN2CCCCC2)nc2ccccc21	0	0
CC1=NS(=O)(=O)c2cc(C(=O)N(C)Cc3ccccc3)ccc2N1CC(C)C	-	0
O=C(O)c1ccccc1Sc1cc(C(=O)O)c(Sc2ccccc2C(=O)O)cc1C(=O)O	15	-
CN1CCc2cc(O)c(O)cc2C1Cc1ccc(O)c(O)c1 (stereo not given)	-	38
Cc1cccc(CCNc2nnc(C)c3nnn(Cc4ccc(F)cc4)c23)c1	0	0
CCN1CCN(c2cc(N3CCCCC3)c3c4c(onc24)-c2ccccc2C3=O)CC1	0	0
CCc1nnc(NC(=O)c2cc(=O)n3c(nc4ccccc43)s2)s1	-	3.8
C[C@@H]1C[C@H]2O[C@@H]2/C=C\C=C\C(=O)Cc2c(Cl)c(O)cc(O)c2C(=O)O1	-	5
COc1cccc2c1NC(c1cccc3ccccc13)C1CC=CC21 (stereo not given)	0	6.4
CCOC(=O)c1ccc2c(c1)[C@@H]1C=CC[C@@H]1[C@H](c1ccc(C(=O)OC)cc1)N2	0	0
CCOC(=O)c1cc2c(=O)oc3ccccc3c2n1C	0	0
O=C(Nc1ccc2snnc2c1)NC1CCCC1	0	0
O=S(=O)(O)c1cc[n+]([O-])cc1	4.4	-
CCn1ncc(C2CC(=O)Nc3c2c(C)nn3-c2nc3ccc(OC)cc3s2)c1C (stereo not given)	-	0
Cc1cc(-c2ccc(C)c(S(=O)(=O)NCCSCc3ccco3)c2)on1	-	0
Cc1nc(N2CCCC(C)C2)c2c3c(sc2n1)CCC3 (stereo not given)	-	0
Cn1c(=O)c2c(SCC(=O)N3CCCC3)nc(-c3ccc(F)cc3)nc2n(C)c1=O	0	-
CCOC(=O)c1ccc(N2CCCCC2)c(N)c1	0	-
CC1CC(C)CN(c2cc(NCC(=O)O)c3c4c(onc24)-c2ccccc2C3=O)C1 (stereo not given)	12.3	0
